Sampled rows, rich in hits. Any-hit rate of the full collection: about 1.6%.
KCNQ2 block – inhibitors of rat KCNQ2 potassium channel; O88943; hit rate 1.1% among 310,000; B-score at 10 µM; CHO-K1 KCNQ2, FluxOR thallium flux, 20 min; stronger effect = lower value;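 active = fluorescence ratio B-score at most minus 3 library SDs, with starting brightness B-score within 2 library SDs, cut at about -5.5 in these data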
KCNQ2 enhance – enhances the rat KCNQ2 potassium channel; CHO-K1 KCNQ2, FluxOR thallium flux fluorescence; stronger effect = higher value; B-score at 10 µM; AID 2239; hit rate 0.54% among 310,000; O88943;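 active = fluorescence ratio B-score at least 3 SD of library B-scores, with initial fluorescence B-score within 3 of them, cut at about 5.3 in these data; same plate scores as AID 2156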;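 also: B-score of peak minus minimum over baseline fluorescence ratio after K+ and Tl+ stimulus; positive B-score means potentiation of KCNQ2 with more thallium influx and brighter signal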
Kir21 conf inh – confirmation of mouse Kir2.1 potassium channel inhibitors | hit rate 41% among 2,300 | AID 2032 | Tl flux remaining, % of negative control (stronger effect = lower value), % at 10 µM | shares compounds with KCNQ2 enhance | Kir2.1-expressing cells, FluxOR thallium flux fluorescence; stronger effect = lower value;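 active = Primary-screen hit whose thallium flux fell at least 3 control SD below untreated wells in both duplicates, with normal baseline fluorescence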
HEK293 ctr – counter-screen for Kir2.1 inhibitors: effect in parental HEK293 cells. FluxOR signal as % of negative control (100 = no effect), % at 10 µM. shares compounds with KCNQ2 enhance. FluxOR thallium flux fluorescence; 0% = unstimulated blank wells. AID 2105. hit rate 19% among 2,300;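 active = dye signal at least 3 control SD above or below untreated wells in both duplicates, raw fluorescence within 3, either direction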;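 also: percent is based on the flux ratio of peak minus minimum fluorescence over baseline F0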
CHO-K1 Tl ctr – alters thallium flux in parental CHO-K1 cells, KCNQ2 counter-screen. hit rate 43% among 1,200. FluxOR thallium flux fluorescence; zero = vehicle mean+3SD, 100% = vehicle-minus-blank window. activity increase over 3SD of controls, % at 10 µM. AID 2282. shares compounds with KCNQ2 enhance;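 active = signal rise of at least 3 SD above the untreated control mean, in both duplicate wells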;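 also: counter screen of KCNQ2 potentiator hits so any rise reflects channel-independent effects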
KCNQ1 sel pot – selectivity of KCNQ2 potentiators: effect on human KCNQ1. shares compounds with KCNQ2 enhance. CHO KCNQ1 stable, FluxOR thallium flux fluorescence; beyond 3SD, as % of vehicle-control signal. activation over 3SD threshold, % at 10 µM. hit rate 28% among 1,200. AID 2283;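 active = fluorescence ratio rise of at least 3 SD of vehicle wells above their mean, in both replicate wells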
Target sequence (P51787 whole entry, looked up): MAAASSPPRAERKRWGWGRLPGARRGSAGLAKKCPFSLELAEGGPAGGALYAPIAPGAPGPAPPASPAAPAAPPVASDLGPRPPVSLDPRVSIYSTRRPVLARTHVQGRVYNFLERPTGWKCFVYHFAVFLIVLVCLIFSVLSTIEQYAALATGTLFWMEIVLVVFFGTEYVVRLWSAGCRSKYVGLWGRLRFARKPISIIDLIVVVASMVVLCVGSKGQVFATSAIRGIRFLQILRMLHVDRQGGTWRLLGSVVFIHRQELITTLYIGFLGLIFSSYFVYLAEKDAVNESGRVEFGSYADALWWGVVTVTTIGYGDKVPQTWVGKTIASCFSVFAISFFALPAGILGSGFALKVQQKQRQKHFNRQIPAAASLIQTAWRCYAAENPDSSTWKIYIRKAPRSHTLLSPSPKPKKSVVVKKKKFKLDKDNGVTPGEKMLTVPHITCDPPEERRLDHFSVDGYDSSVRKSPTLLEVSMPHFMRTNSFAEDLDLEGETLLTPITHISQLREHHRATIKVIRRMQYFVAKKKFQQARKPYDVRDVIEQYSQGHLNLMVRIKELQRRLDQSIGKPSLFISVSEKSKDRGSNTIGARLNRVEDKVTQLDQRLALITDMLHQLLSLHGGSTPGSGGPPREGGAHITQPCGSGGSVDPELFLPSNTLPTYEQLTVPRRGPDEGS
KCNQ2 pot confirm – rat KCNQ2 channel potentiator confirmation. shares compounds with KCNQ2 enhance. CHO-KCNQ2 cells, FluxOR thallium flux fluorescence. potentiation, less the hit threshold, % at 10 µM. hit rate 68% among 1,200. AID 2287;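 active = fluorescence ratio rising 3 SD or more over the vehicle control mean in both replicates, plus primary screen hit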;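 also: peak minus minimum thallium fluorescence divided by baseline after K/Tl stimulus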
Kir2-1 sel – mouse Kir2.1 off-target activity of KCNQ2 potentiators | activity over 3SD threshold, % at 10 µM | hit rate 2% among 1,200 | HEK293 Kir2.1, FluxOR thallium flux fluorescence | shares compounds with KCNQ2 enhance;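 active = fluorescence ratio rise of at least 3 SD above the vehicle-control mean, seen in both replicates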
KCNQ2 W236L pot – potentiates the retigabine-insensitive rat KCNQ2 W236L mutant channel. shares compounds with KCNQ2 enhance. CHO KCNQ2-W236L, automated patch clamp current. current increase over 3SD of negative controls (%), stronger effect = higher value, % at 25 µM. hit rate 10% among 940;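 active = current increase at least 3 SD of the untreated controls above them in both duplicate recordings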
Large screens that a line does not name were inactive (follow-up assays come after a bar, where shown).

COc1ccccc1CCNC(=O)COc1cccc2c1OC(C)(C)C2	none (no result: KCNQ2 enhance) | Kir21 conf inh 49.5% | HEK293 ctr 62.5%
S=c1nc(C2CC2)[nH]c2ccccc12	KCNQ2 enhance 15.6 | Kir21 conf inh inactive | HEK293 ctr 341.0% | CHO-K1 Tl ctr 16.6 | KCNQ1 sel pot inactive | KCNQ2 pot confirm 46.2 | Kir2-1 sel inactive | KCNQ2 W236L pot inactive
Cc1ccc(SC[C@H](Cc2ccccc2)N2CCN(CC(C)C)CCC2=O)cc1	none (no result: KCNQ2 enhance)
O=C(NNC1CC(=O)N(c2ccccc2)C1=O)c1ccc(COc2ccccc2Cl)o1 (centres undefined)	none
CCCc1nc(SCC(=O)N2CCC(C)CC2)c2c(=O)n(C)c(=O)n(C)c2n1	KCNQ2 enhance 24.9 | Kir21 conf inh inactive | HEK293 ctr inactive | CHO-K1 Tl ctr inactive | KCNQ1 sel pot inactive | KCNQ2 pot confirm 141.2 | Kir2-1 sel inactive | KCNQ2 W236L pot inactive
Oc1ccc(Nc2nc(N3CCCC3)c3ccccc3n2)cc1	none (no result: KCNQ2 enhance) | Kir21 conf inh 48% | HEK293 ctr inactive
COc1ccc(NC(=S)NC(=O)c2csnn2)cc1	KCNQ2 enhance 10.7 | Kir21 conf inh inactive | HEK293 ctr 242.5% | CHO-K1 Tl ctr 21.2 | KCNQ1 sel pot inactive | KCNQ2 pot confirm 29.9 | Kir2-1 sel inactive | KCNQ2 W236L pot inactive
CC12CCC(C(=O)Nc3ccc(Cl)cc3)([C@H](Br)C1=O)C2(C)C (some centres undefined)	none (no result: KCNQ2 enhance)
COc1cccc(OC)c1C(=O)Nc1ccc(N2CCCC2)cc1	none | Kir21 conf inh inactive | HEK293 ctr inactive
O=C(Cn1nc(-c2ccccc2)c2ccccc2c1=O)NCCO	none (no result: KCNQ2 enhance)
CC1CCCN(C(=O)C2CC(=O)N(c3ccc(Cl)cc3)C2)C1 (centres undefined)	none
CCCc1nc2oc3c(Cl)ncnc3c2c2c1CCCC2	none
CCCNCc1cc(Br)ccc1OCC(=O)NCCc1ccccc1	none
COc1ccc(CNCc2ccc(OC)c3ccccc23)cc1	none | Kir21 conf inh 19.5% | HEK293 ctr inactive
COc1cc(N/N=C/c2ccc(N(C)C)cc2)ncn1	none (no result: KCNQ2 enhance)
COc1ccc(C=Nc2ccc3[nH]ncc3c2)c(O)c1	none (no result: KCNQ2 enhance)
Cn1c(-c2ccccc2)cc(=O)c2ccccc21	none (no result: KCNQ2 enhance)
CCc1ccc(NC(=O)c2nc(S(=O)(=O)Cc3ccccc3)ncc2Cl)cc1	none
COC(CN(C)C(=O)c1cn(C)c2ccc(S(=O)(=O)N(C)C3CCCCC3)cc2c1=O)OC	none
O=[N+]([O-])c1c(Nc2cccc(O)c2)cc(Cl)c2nonc12	KCNQ2 block -16 | Kir21 conf inh inactive | HEK293 ctr inactive
Oc1ccccc1N=Nc1ccccc1O	KCNQ2 enhance 7.9 | Kir21 conf inh inactive | HEK293 ctr inactive | CHO-K1 Tl ctr inactive | KCNQ1 sel pot inactive | KCNQ2 pot confirm inactive | Kir2-1 sel inactive
COc1ccc(C2NC3=C(CCC3)C3(C#N)C4(N=C(N)C23C#N)OCCO4)cc1 (centres undefined)	none (no result: KCNQ2 enhance)
O=C(CN(Cc1ccco1)C(=O)c1ccc(Cl)cc1)Nc1c(Cl)cc(Cl)cc1Cl	none (no result: KCNQ2 enhance)
O=c1[nH]sc2ccccc12	KCNQ2 enhance 6.7 | Kir21 conf inh inactive | HEK293 ctr inactive | CHO-K1 Tl ctr 8.6 | KCNQ1 sel pot inactive | KCNQ2 pot confirm inactive | Kir2-1 sel inactive | KCNQ2 W236L pot inactive
COc1cccc2sc(Nc3nnc(-c4ccc(F)cc4)o3)nc12	KCNQ2 enhance 20 | Kir21 conf inh inactive | HEK293 ctr 468% | CHO-K1 Tl ctr inactive | KCNQ1 sel pot inactive | KCNQ2 pot confirm 60 | Kir2-1 sel inactive | KCNQ2 W236L pot inactive
COc1ccc(-n2c(-c3ccc(Cl)cc3)c[nH]c2=S)cc1	none
O=C(C1CCOCC1)N1CCCC(N2CCN(c3ccc(F)cc3)CC2)C1 (centres undefined)	none (no result: KCNQ2 enhance)
CCOc1ccccc1C(=O)OCC(=O)Nc1nnc(-c2ccccc2)o1	KCNQ2 enhance 5.5 | Kir21 conf inh inactive | HEK293 ctr 145% | CHO-K1 Tl ctr 23 | KCNQ1 sel pot inactive | KCNQ2 pot confirm 14 | Kir2-1 sel inactive | KCNQ2 W236L pot inactive
COc1ccc(CNCc2ccc3ccccc3c2)c(OC)c1	none | Kir21 conf inh 24% | HEK293 ctr inactive
O=C(Cc1ccccc1)Nc1ccccc1N1CCCC1	KCNQ2 enhance 13 | CHO-K1 Tl ctr inactive | KCNQ1 sel pot inactive | KCNQ2 pot confirm 54 | Kir2-1 sel inactive | KCNQ2 W236L pot inactive
Cn1cc(C(=O)C(=O)NC2CCCCC2)c2ccccc21	none (no result: KCNQ2 enhance)
CCn1c(SCC(=O)OCc2ccccc2)nnc1-c1ccco1	none (no result: KCNQ2 enhance) | Kir21 conf inh inactive | HEK293 ctr inactive
CC(C)n1c(SCC(=O)NCc2ccco2)nnc1C1CC1	none (no result: KCNQ2 enhance)
O=C(NC(=S)Nc1cccc(Cl)c1N1CCCCC1)c1ccco1	KCNQ2 enhance 8.3 | Kir21 conf inh inactive | HEK293 ctr inactive | CHO-K1 Tl ctr 44 | KCNQ1 sel pot inactive | KCNQ2 pot confirm 6.2 | Kir2-1 sel inactive | KCNQ2 W236L pot inactive
NS(=O)(=O)c1cccc(NC(=O)CNC(=O)CC23CC4CC(CC(C4)C2)C3)c1	none
c1ccc(-n2cnnc2SCc2cn3ccsc3n2)cc1	none (no result: KCNQ2 enhance)
CCS(=O)(=O)n1nc(NCc2cccc(OC)c2)nc1NCc1cccc(OC)c1	KCNQ2 enhance 15 | CHO-K1 Tl ctr 78 | KCNQ1 sel pot inactive | KCNQ2 pot confirm inactive | Kir2-1 sel inactive
CCOCCCN(C)C1CCN(C(=O)c2oc3ccccc3c2NC(=O)c2ccc(F)cc2)CC1	none (no result: KCNQ2 enhance)
COC(=O)c1cn(NC(=O)CCC2CCCC2)c(=O)c2ccccc12	KCNQ2 enhance 28.1 | Kir21 conf inh inactive | HEK293 ctr inactive | CHO-K1 Tl ctr 103.7 | KCNQ1 sel pot inactive | KCNQ2 pot confirm 121.6 | Kir2-1 sel inactive | KCNQ2 W236L pot inactive
COc1cccc(C(=O)NCC(c2ccco2)N2CCc3ccccc3C2)c1 (centres undefined)	none (no result: KCNQ2 enhance)
Cc1ccc(-c2nnn(CC(=O)N(c3ccccc3)C(C(=O)NCC3CCCO3)c3cccs3)n2)o1 (centres undefined)	none
CC(C)CCNC(=O)C1CCC(=O)N1CCc1ccccc1 (centres undefined)	none
CCc1ccc(NC(=O)[C@H](Cc2c[nH]c3ccccc23)NC(=O)[C@@H]2Cc3ccccc3CN2)cc1	none (no result: KCNQ2 enhance)

High-throughput results as filed in PubChem BioAssay.
